The source made the active and inactive calls. Unless noted, no rule for the calls is given here.

A short description of assay [1]: liver-stage malaria parasite load reduction – cell-based, known kinase inhibitor set, luminescence, hepatoma host viability (AID 624392).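 Also: infected cells incubated roughly two days before readout.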 To be noted: Plasmodium liver stage in hepatoma cells, luciferase luminescence, concentration not given here; liver cell % of control: measured here: host liver cell viability; parasite % of control: stronger effect = lower value.
The nature of assay [2]: altered dexamethasone sensitivity, NF-kB reporter, cell-based, luciferase, IL-1B stimulus (AID 624486).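 As to percent of negative control (+Dex): 100% = mean signal of vehicle control wells on the plate.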 To be noted: IL-1B + dexamethasone, luminescence; percent of negative control (+Dex): actives lie on both sides, concentration not given here; z-score: measured here: IL-1B alone, no Dex.
The nature of assay [3]: C. elegans survival during P. aeruginosa infection – whole organism (AID 651566).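 Also: tested at 14 µM; sign flipped so higher z means a lower ratio.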 To be noted: C. elegans killed by P. aeruginosa, survival ratio.
Assay [4] in a line: pro-inflammatory signaling induction in mouse macrophages – cell-based, murine, luminescence (AID 652131). To be noted: murine macrophage pro-inflammatory reporter, stronger effect = higher value.
In assay [5] the target is Cellular tumor antigen p53 (Homo sapiens) (UniProt P04637). The assay can be described thus: GFP-p53 level modulators in HPV16+ cells – imaging, known kinase inhibitor set, EGFP/DsRed ratio (AID 1053116).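 Also: cells exposed to compounds for 24 h at 37 °C before reading.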 To be noted: GFP-p53 stability, stronger effect = higher value; EGFP object count: measured here: GFP-p53 positive objects count.
Sequence of Cellular tumor antigen p53 (Homo sapiens) (P04637 whole entry, looked up): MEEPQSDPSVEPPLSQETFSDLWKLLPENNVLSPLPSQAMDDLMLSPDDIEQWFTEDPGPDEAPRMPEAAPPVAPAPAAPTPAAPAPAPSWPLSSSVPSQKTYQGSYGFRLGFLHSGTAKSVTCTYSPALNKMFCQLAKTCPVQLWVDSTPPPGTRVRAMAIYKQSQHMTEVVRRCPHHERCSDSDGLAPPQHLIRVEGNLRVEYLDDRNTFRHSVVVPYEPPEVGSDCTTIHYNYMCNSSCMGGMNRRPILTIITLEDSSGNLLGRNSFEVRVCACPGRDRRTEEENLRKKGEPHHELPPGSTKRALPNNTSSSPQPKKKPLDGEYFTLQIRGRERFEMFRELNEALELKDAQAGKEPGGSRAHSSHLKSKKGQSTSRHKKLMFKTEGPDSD
Assay [6] is described as follows: inducers of IRF3 signaling, differentiated THP-1 – cell-based, PMA-stimulated THP-1, luminescence (AID 1053176). To be noted: PMA-differentiated THP-1, IRF3 reporter luminescence; stronger effect = higher value.
Assay [7] in a line: MELAS cybrid and Rieske KO viability enhancers – cell-based, MELAS cybrids, Rieske KO mouse fibroblasts, CellTiter-Glo, primary screen (AID 1508586;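 active = mean z-score across replicates of 1.96 or higher in either the MELAS or the Rieske mutant cell line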;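 also: z relative to plate mean and SD of compound and empty wells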). To be noted: low glucose. On the technique in general: Cellular ATP, detected with luciferase, serves as a proxy for viable cell number.
[8] abbreviates: MELAS cybrid survival, CellTiter-Glo 48 h, stronger effect = higher value.
[9] abbreviates: Rieske KO mouse fibroblast survival, CellTiter-Glo 72 h.

`CS(=O)(=O)CCNCc1ccc(-c2ccc3ncnc(Nc4ccc(OCc5ccccc5)cc4)c3c2)o1` displayed a liver cell % of control in assay [1] of 63.9%. In addition, in assay [1], the parasite % of control is 59.1% (inactive). Also, the percent of negative control (+Dex) in assay [2] was 74.5% (inactive). Moreover, the z-score is -1.54 in assay [2]; 0.41 (inactive) in assay [3]; -0.003 (inactive) in assay [4]; 0.5 (inactive) in assay [7] (setting [8]); -0.312 in assay [7] (setting [9]). Besides, in assay [5], the EGFP object count was 6.5. For the same compound, the EGFP/DsRed ratio in assay [5] was 0.116 (inactive). In assay [6], the fraction signal was 0.006 (inactive).
In turn, `COc1ccc(-c2nn3ncccc3c2-c2ccnc(Nc3cccc(C(F)(F)F)c3)n2)cc1` displayed a liver cell % of control in assay [1] of 92.5%. For the same compound, the parasite % of control in assay [1] was 122% (inactive). In addition, the percent of negative control (+Dex) in assay [2] was 90.5% (inactive). The z-score in assay [2] was 0.64; in assay [3], 0.3 (inactive); in assay [4], 0.045 (inactive); in assay [7] (setting [8]) it was 1.24 (inactive); in assay [7] (setting [9]), -0.239. Besides, the EGFP object count in assay [5] was 4.5. Further, the EGFP/DsRed ratio in assay [5] is 0.0918 (inactive). Also, in assay [6], the fraction signal was 0.002 (inactive).
Turning to `Fc1ccc(-c2ncn(C3CCNCC3)c2-c2ccnc(Oc3ccc(Oc4ccccc4)cc3)n2)cc1`, the liver cell % of control in assay [1] was determined as 58.8%. Further, the parasite % of control in assay [1] was 102% (inactive). In assay [2], the percent of negative control (+Dex) is 99% (inactive). Further, the z-score in assay [2] is 0.615; in assay [3] it was -1.07 (inactive); in assay [4], -0.715 (inactive); in assay [7] (setting [8]), -0.215 (inactive); in assay [7] (setting [9]) it was -0.0474. In addition, in assay [5], the EGFP object count was found to be 28.5. For the same compound, in assay [5], the EGFP/DsRed ratio is 0.354 (inactive). Besides, in assay [6], the fraction signal was -0.002 (inactive).
Consider `COc1cc2c(cc1Nc1nc(Nc3ccsc3C(N)=O)c3cc[nH]c3n1)N(C(=O)CN(C)C)CCC2(C)C`, for which the liver cell % of control in assay [1] worked out at 67.7%. Besides, in assay [1], the parasite % of control was 290% (inactive). Also, in assay [2], the percent of negative control (+Dex) is 91% (inactive). The z-score was -0.245 in assay [2]; 0.455 (inactive) in assay [3]; 2.78 (inactive) in assay [4]; 0.737 in assay [7] (setting [8]); 2.24 in assay [7] (setting [9]). Also, the EGFP object count in assay [5] worked out at 3.5. Further, the EGFP/DsRed ratio in assay [5] was 0.0546 (inactive). Also, the fraction signal in assay [6] is 0.001 (inactive).
The compound `Nc1nc(-c2cccc(Cl)c2)c(-c2ccc3ncccc3n2)s1` displayed a liver cell % of control in assay [1] of 156%. In assay [1], the parasite % of control was 115% (inactive). Further, in assay [2], the percent of negative control (+Dex) was 103% (inactive). The z-score in assay [2] is 0.42; in assay [3], -1.02 (inactive); in assay [4] it was -0.477 (inactive); in assay [7] (setting [8]), 0.115 (inactive); in assay [7] (setting [9]), -0.0691. Further, the EGFP object count in assay [5] is 2.5. Further, the EGFP/DsRed ratio in assay [5] was 0.0471 (inactive). Further, the fraction signal in assay [6] is -0.0045 (inactive).
As for `Cc1ccc(NC(=O)c2ccoc2)cc1-c1ccc(C(=O)NCC2CC2)cc1`, the liver cell % of control in assay [1] came to 104%. For the same compound, the parasite % of control in assay [1] is 120% (inactive). Besides, in assay [2], the percent of negative control (+Dex) is 99.5% (inactive). The z-score in assay [2] was 0.73; in assay [3], 0.02 (inactive); in assay [4] it was -0.057 (inactive); in assay [7] (setting [8]), -1.06 (inactive); in assay [7] (setting [9]), -0.276. Moreover, in assay [5], the EGFP object count worked out at 2. In addition, the EGFP/DsRed ratio in assay [5] is 0.0344 (inactive). Besides, the fraction signal in assay [6] is -0.016 (inactive).
Turning to `Cc1cc(O)cc(C)c1/C=C/c1cncc(C(N)=O)c1`, the liver cell % of control in assay [1] is 105%. Further, the parasite % of control in assay [1] is 146% (inactive). Also, the percent of negative control (+Dex) in assay [2] was 106% (inactive). In addition, the z-score was 0.29 in assay [2]; -0.395 (inactive) in assay [3]; 0.198 (inactive) in assay [4]; -0.353 (inactive) in assay [7] (setting [8]); -0.218 in assay [7] (setting [9]). Also, in assay [5], the EGFP object count was determined as 4. Also, the EGFP/DsRed ratio in assay [5] is 0.013 (inactive). The fraction signal in assay [6] is -0.001 (inactive).
Consider `CN(c1ccc(NC(=O)Nc2c(Cl)cccc2Cl)cc1)c1ccnc(Nc2cccc(CS(C)(=O)=O)c2)n1`, for which the liver cell % of control in assay [1] was 108%. Moreover, in assay [1], the parasite % of control is 130% (inactive). Moreover, the percent of negative control (+Dex) in assay [2] is 134% (inactive). Moreover, the z-score in assay [2] was 3.88; in assay [3], 0.545 (inactive); in assay [4], 5.36 (inactive); in assay [7] (setting [8]) it was -0.649 (inactive); in assay [7] (setting [9]), -0.476. Also, the EGFP object count in assay [5] came out at 4. In assay [5], the EGFP/DsRed ratio is 0.171 (inactive). In assay [6], the fraction signal was 0.005 (inactive).
For the compound `NS(=O)(=O)c1ccc(Nc2ncc(-c3ccccc3)o2)cc1`, in assay [1], the liver cell % of control is 108%. The parasite % of control in assay [1] was 123% (inactive). For the same compound, the percent of negative control (+Dex) in assay [2] is 117% (inactive). The z-score in assay [2] is 0.745; in assay [3], -0.98 (inactive); in assay [4] it was 0.209 (inactive); in assay [7] (setting [8]), 1.06 (inactive); in assay [7] (setting [9]) it was -0.0466. The EGFP object count in assay [5] came to 3.5. Moreover, in assay [5], the EGFP/DsRed ratio was 0.0759 (inactive). For the same compound, the fraction signal in assay [6] is -0.0035 (inactive).
In assay [1], `NS(=O)(=O)c1ccc(N=Nc2c(O)[nH]c3ccc(-c4cnco4)cc23)cc1` showed a liver cell % of control of 87.3%. In addition, in assay [1], the parasite % of control was 140% (inactive). Further, in assay [2], the percent of negative control (+Dex) was 104% (inactive). Moreover, the z-score in assay [2] was 0.22; in assay [3], -0.29 (inactive); in assay [4], 3.29 (inactive); in assay [7] (setting [8]), 0.293 (inactive); in assay [7] (setting [9]) it was -0.0502. Further, the EGFP object count in assay [5] amounted to 10. Besides, the EGFP/DsRed ratio in assay [5] is 0.401 (inactive). Moreover, the fraction signal in assay [6] is 0.0025 (inactive).
Compound `NS(=O)(=O)c1ccc(N=Nc2c(O)[nH]c3ccc(C(=O)NCCc4cnc[nH]4)cc23)cc1` had a liver cell % of control in assay [1] of 82.2%. The parasite % of control in assay [1] was 110% (inactive). Further, the percent of negative control (+Dex) in assay [2] is 85.5% (inactive). Also, the z-score in assay [2] was -0.045; in assay [3] it was -1.15 (inactive); in assay [4], -0.108 (inactive); in assay [7] (setting [8]), 0.0573 (inactive); in assay [7] (setting [9]), -0.291. For the same compound, the EGFP object count in assay [5] came out at 7.5. The EGFP/DsRed ratio in assay [5] is 0.141 (inactive). The fraction signal in assay [6] was -0.0145 (inactive).
`CS(=O)(=O)CCNCc1ccc(-c2ccc3ncnc(Nc4ccc(OCc5ccccc5)c(C(F)(F)F)c4)c3c2)o1` returned a liver cell % of control in assay [1] of 107%. In assay [1], the parasite % of control is 128% (inactive). In assay [2], the percent of negative control (+Dex) is 91.5% (inactive). Besides, the z-score was -0.11 in assay [2]; -1.4 (inactive) in assay [3]; 0.401 (inactive) in assay [4]; 0.000746 (inactive) in assay [7] (setting [8]); -0.326 in assay [7] (setting [9]). Besides, the EGFP object count in assay [5] is 6. Also, the EGFP/DsRed ratio in assay [5] was 0.123 (inactive). For the same compound, the fraction signal in assay [6] is -0.0055 (inactive).
For the compound `Cc1ccc2[nH]c(O)c(N=Nc3ccc(S(N)(=O)=O)cc3)c2c1`, the liver cell % of control in assay [1] is 164%. Besides, the parasite % of control in assay [1] is 128% (inactive). Moreover, the percent of negative control (+Dex) in assay [2] is 102% (inactive). The z-score in assay [2] was 0.885; in assay [3], -0.295 (inactive); in assay [4], -0.079 (inactive); in assay [7] (setting [8]), -0.101 (inactive); in assay [7] (setting [9]), -0.00523. Also, the EGFP object count in assay [5] turned out to be 5. Besides, the EGFP/DsRed ratio in assay [5] was 0.439 (inactive). Further, the fraction signal in assay [6] was -0.0055 (inactive).
The compound `COc1cc(N2CCN(C(C)C)CC2)ccc1Nc1nc(Nc2cccc(F)c2C(=O)O)c2cc[nH]c2n1` gave a liver cell % of control in assay [1] of 115%. Further, the parasite % of control in assay [1] is 124% (inactive). The percent of negative control (+Dex) in assay [2] is 100% (inactive). In addition, the z-score is -0.075 in assay [2]; 1.24 (inactive) in assay [3]; -0.341 (inactive) in assay [4]; -0.385 (inactive) in assay [7] (setting [8]); -0.236 in assay [7] (setting [9]). Besides, the EGFP object count in assay [5] was determined as 4. Moreover, the EGFP/DsRed ratio in assay [5] was 0.0569 (inactive). The fraction signal in assay [6] was 0.0115 (inactive).
As to `CCc1cccc(NC(=O)Nc2ccc(Oc3ccc4nc(NC(=O)OC)[nH]c4c3)cc2)c1`, the liver cell % of control in assay [1] was 93.1%. In assay [1], the parasite % of control was 128% (inactive). In addition, in assay [2], the percent of negative control (+Dex) was 106% (inactive). Further, the z-score in assay [2] was 0.55; in assay [3], -0.175 (inactive); in assay [4] it was 0.13 (inactive); in assay [7] (setting [8]), -0.411 (inactive); in assay [7] (setting [9]), -0.621. Further, the EGFP object count in assay [5] came to 106. Further, the EGFP/DsRed ratio in assay [5] was 1.83 (active). In addition, the fraction signal in assay [6] is -0.002 (inactive).

These data come from PubChem BioAssay.
